One assay concerns the target Albumin (Bos taurus) (UniProt P02769). Put plainly: bovine serum albumin binders on microarray, profiling panel, artefact control for SMM control protein annotation, biochemical, small-molecule microarray, Alexa647 label, 635/667 nm fluorescence (AID 1118).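 Note: score merges 667 nm emission intensity and signal-to-noise per printed compound spot.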 The conditions noted are these: BSA-A647 binding, fluorescence 635 nm, higher = more signal.
A short description of assay [1]: small-molecule microarray binders of probe aXIP, primary screen, biochemical, NeuroSMM set, 635/667 nm fluorescence (AID 1119).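 Note: probe is the protein aXip251-270 applied at 1 µg/mL to compound-printed slides; binding of probe to printed compounds measured as 667 nm fluorescence plus signal to noise.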 Particulars: higher = more signal, called active from +8 up or from −8 down.
Assay [2] in a line: small-molecule binders of probe aNOTCH3, primary screen, biochemical, small-molecule microarray, 635/667 nm fluorescence (AID 1120).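 Note: probe is a biotin-tagged antibody raised against NOTCH3 rather than NOTCH3 protein; score merges spot fluorescence near 667 nm with spot signal to noise.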 The conditions noted are these: higher = more signal.
Assay [3] can be described thus: small-molecule binders of probe aNOTCH2, primary screen, biochemical, small-molecule microarray, 635/667 nm fluorescence (AID 1121).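 Note: score merges feature fluorescence read at 667 nm with its signal to noise.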 Particulars: higher = more signal.
The target of assay [4] is Carbonic anhydrase 2 (Homo sapiens) (UniProt P00918). Description: CAII small-molecule binders, profiling panel, biochemical, small-molecule microarray, Alexa647-labelled CAII (AID 1122). Particulars: CAII-A647 binding fluorescence, higher = more signal.
Assay [5] can be described thus: COS7 lysate on small-molecule microarray, probe aHis, 635 nm (AID 1123).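 Note: z-score combines 667nm fluorescence intensity with signal-to-noise per printed compound spot.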 The conditions noted are these: COS7 cell lysate, fluorescence, higher = more signal.
Assay [6] in a line: compound binding in COS7 lysate, probe aLAP1, primary screen, cell lysate, small-molecule microarray (AID 1124).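 Note: lysate comes from COS7 cells expressing LAP1 and is applied at 0.3 µg/mL; score merges spot fluorescence near 667 nm with signal-to-noise over triplicate slides.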 Particulars: probe aLAP1, fluorescence, higher = more signal.
In another assay the test system is Sam68 (KHDRBS1). Put plainly: Sam68 small-molecule binders, primary screen, biochemical, small-molecule microarray, 635 nm fluorescence (AID 1125).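 Note: score merges 667 nm channel intensity with signal to noise over triplicate slides.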 The conditions noted are these: small-molecule microarray binding, higher = more signal.
For assay [7], the system named is Chordin-like protein 2 (CHRDL2). Put plainly: CHRDL2 small-molecule binders, primary screen, biochemical, small-molecule microarray, 635 nm fluorescence (AID 1126).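 Note: printed compound slides probed with Chrdl2 protein at 4 µg/mL for 1 h at 4 C; score merges 667 nm emission intensity with signal to noise over three replicate slides.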 Particulars: small-molecule microarray binding, fluorescence 635 nm; higher = more signal.
In assay [8] the target is Concanavalin-A (Canavalia ensiformis) (UniProt P02866). Put plainly: ConA small-molecule binders, primary screen, artefact control for SMM control protein annotation, biochemical, small-molecule microarray, Alexa647 label, 635 nm (AID 1127).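 Note: z combines 667 nm emission intensity with signal-to-noise across three replicate slides.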 The conditions noted are these: ConA-A647 binding fluorescence, higher = more signal.
Chain of Concanavalin-A (Canavalia ensiformis) (P02866 whole entry, looked up): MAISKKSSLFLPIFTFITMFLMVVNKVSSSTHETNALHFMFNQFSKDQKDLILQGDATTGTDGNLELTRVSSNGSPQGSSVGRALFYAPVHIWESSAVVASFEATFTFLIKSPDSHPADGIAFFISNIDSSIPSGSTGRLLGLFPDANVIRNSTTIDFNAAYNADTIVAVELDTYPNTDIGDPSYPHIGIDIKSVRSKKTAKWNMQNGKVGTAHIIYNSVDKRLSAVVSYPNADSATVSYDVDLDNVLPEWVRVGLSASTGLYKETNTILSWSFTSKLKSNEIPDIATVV
The nature of assay [9]: anti-His antibody binders, primary screen, artefact control for SMM control protein annotation, biochemical, small-molecule microarray, 635 nm fluorescence (AID 1128).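 Note: score merges feature fluorescence with signal-to-noise for each printed compound spot.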 The conditions noted are these: anti-His Alexa647 antibody binding, higher = more signal.
Assay [10] relates to Human papillomavirus type 1a E7 protein (residues 1-88). Description: HPV1a E7 small-molecule binders, primary screen, biochemical, small-molecule microarray, residues 1-88, 635 nm (AID 1129). Particulars: small-molecule microarray binding, fluorescence 635 nm; higher = more signal.
The target of assay [11] is Focal adhesion kinase 1 (Homo sapiens) (UniProt Q05397). Description: small-molecule microarray binders of FAK, primary screen, biochemical, 635/667 nm fluorescence, BSA, DTT (AID 1130).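 Note: composite of spot emission at 667 nm and signal to noise over triplicate slides.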 The conditions noted are these: PTK2 binding, 635 nm fluorescence, higher = more signal.
Chain of Focal adhesion kinase 1 (Homo sapiens) (Q05397 whole entry, looked up): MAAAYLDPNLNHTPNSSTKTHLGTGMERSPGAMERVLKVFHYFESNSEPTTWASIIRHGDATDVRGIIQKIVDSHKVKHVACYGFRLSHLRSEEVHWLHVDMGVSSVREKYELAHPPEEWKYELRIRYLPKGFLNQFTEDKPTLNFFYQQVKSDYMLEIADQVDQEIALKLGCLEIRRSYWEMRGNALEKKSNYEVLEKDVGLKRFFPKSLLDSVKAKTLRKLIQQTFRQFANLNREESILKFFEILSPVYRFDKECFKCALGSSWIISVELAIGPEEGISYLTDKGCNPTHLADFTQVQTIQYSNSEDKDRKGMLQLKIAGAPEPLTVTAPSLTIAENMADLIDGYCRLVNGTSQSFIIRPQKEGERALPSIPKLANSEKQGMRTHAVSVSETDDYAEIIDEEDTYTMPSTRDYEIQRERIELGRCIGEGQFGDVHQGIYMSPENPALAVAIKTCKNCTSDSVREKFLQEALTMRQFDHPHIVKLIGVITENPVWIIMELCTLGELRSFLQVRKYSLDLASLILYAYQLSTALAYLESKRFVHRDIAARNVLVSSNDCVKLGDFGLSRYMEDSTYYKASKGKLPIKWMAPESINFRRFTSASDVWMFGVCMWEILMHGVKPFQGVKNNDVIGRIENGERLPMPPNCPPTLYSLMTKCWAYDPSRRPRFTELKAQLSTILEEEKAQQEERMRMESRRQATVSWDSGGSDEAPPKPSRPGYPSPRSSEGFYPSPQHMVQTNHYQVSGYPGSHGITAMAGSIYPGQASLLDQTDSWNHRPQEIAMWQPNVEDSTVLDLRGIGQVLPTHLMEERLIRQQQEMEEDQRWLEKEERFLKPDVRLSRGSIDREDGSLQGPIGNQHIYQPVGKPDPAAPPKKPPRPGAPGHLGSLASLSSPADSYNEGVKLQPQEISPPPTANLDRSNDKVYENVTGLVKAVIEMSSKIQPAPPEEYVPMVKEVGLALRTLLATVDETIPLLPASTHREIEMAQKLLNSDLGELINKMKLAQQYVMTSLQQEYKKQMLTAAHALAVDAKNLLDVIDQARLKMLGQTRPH
Assay [12] concerns Fibrinogen (Alexa647-labelled). Description: fibrinogen binders on compound microarrays, profiling panel, artefact control for SMM control-protein annotation, biochemical, small-molecule microarray, 635/667 nm fluorescence (AID 1131).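 Note: z-score merges 667 nm fluorescence with per-spot signal-to-noise over triplicate slides.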 The conditions noted are these: fibrinogen-A647 binding fluorescence, higher = more signal.
The target of assay [13] is Follistatin (Homo sapiens) (UniProt P19883). Put plainly: follistatin binders on small-molecule microarrays, primary screen, biochemical, small-molecule microarray, 635/667 nm fluorescence (AID 1132). Particulars: FST binding, 635 nm fluorescence, higher = more signal.
Chain of Follistatin (Homo sapiens) (P19883 whole entry, looked up): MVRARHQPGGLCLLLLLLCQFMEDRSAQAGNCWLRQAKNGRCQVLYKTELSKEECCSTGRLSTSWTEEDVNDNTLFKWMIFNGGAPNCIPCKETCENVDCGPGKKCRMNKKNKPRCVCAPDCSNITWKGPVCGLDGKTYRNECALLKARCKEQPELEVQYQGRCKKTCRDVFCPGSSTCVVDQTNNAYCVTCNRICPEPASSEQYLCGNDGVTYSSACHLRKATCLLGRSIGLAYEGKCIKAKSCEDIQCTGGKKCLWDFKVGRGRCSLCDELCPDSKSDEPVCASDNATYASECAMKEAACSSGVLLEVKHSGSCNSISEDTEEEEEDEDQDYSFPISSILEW
For assay [14], the target named is Fibroblast growth factor 2 (Homo sapiens) (UniProt P09038). Description: FGF2 binders on small-molecule microarrays, primary screen, biochemical, small-molecule microarray, 635/667 nm fluorescence (AID 1133). The conditions noted are these: small-molecule microarray binding, FGF2, fluorescence 635/667; higher = more signal.
Chain of Fibroblast growth factor 2 (Homo sapiens) (P09038 whole entry, looked up): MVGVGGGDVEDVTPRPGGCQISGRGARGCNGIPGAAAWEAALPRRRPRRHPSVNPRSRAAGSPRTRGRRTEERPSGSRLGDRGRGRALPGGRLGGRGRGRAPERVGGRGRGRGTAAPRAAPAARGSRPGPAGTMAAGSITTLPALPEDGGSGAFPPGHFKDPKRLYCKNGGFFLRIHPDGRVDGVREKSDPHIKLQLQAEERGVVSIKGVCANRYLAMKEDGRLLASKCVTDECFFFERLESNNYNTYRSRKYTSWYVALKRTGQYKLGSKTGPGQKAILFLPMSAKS
A short description of assay [15]: mitochondrial membrane potential change in A549 cells, profiling panel, cell-based, JC-1 fluorescence, basal, 24 h, 100 nL (AID 1138).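 Note: A549 lung adenocarcinoma cells under basal conditions with no added stimulus; test concentration not given here.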 Particulars: higher = more signal.
The test system of another assay is Lefty1. Put plainly: Lefty1 binders on small-molecule microarrays, primary screen, biochemical, small-molecule microarray, 635/667 nm fluorescence (AID 1139). Particulars: small-molecule microarray binding, fluorescence 635/667; higher = more signal.
The test system of assay [16] is wheat germ agglutinin (Triticum aestivum), Alexa647-labelled. Put plainly: wheat germ agglutinin binders on compound microarrays, profiling panel, artefact control for SMM control-protein annotation, biochemical, small-molecule microarray, 635/667 nm fluorescence (AID 1140).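 Note: score merges 667 nm feature emission with signal to noise over triplicate slides.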 The conditions noted are these: WGA-A647 binding, 635 nm fluorescence, higher = more signal.

Assay [17] deals with Luciferin 4-monooxygenase (Photinus pyralis) (UniProt P08659). Put plainly: firefly luciferase enzyme inhibitors, primary screen, biochemical, luminescence, purified enzyme, 2006 set (AID 1141).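 Note: cell-free assay with purified firefly luciferase at 100 ng per well in PBS; test concentration not given here.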 Particulars: SteadyGlo luminescence, 30 min, higher = more signal, called active from +8 up or from −8 down.
Chain of Luciferin 4-monooxygenase (Photinus pyralis) (P08659 whole entry, looked up): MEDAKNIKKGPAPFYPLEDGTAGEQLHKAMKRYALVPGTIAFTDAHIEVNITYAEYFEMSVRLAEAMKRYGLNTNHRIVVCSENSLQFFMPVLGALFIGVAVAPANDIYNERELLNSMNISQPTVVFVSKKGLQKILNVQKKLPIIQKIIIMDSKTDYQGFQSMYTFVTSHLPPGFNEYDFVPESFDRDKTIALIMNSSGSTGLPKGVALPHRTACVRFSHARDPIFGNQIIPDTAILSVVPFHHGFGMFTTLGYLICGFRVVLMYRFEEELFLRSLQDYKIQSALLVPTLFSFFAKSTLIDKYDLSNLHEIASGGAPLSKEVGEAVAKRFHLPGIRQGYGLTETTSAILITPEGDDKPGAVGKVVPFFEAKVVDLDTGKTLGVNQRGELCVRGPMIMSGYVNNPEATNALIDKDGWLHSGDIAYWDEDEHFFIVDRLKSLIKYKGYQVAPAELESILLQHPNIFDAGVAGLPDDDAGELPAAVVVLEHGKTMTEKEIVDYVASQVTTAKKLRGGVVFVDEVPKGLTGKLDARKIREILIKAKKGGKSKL

The structures appear in SMILES notation. Activity calls are given as the source filed them.

Chain of Albumin (Bos taurus) (P02769 whole entry, looked up): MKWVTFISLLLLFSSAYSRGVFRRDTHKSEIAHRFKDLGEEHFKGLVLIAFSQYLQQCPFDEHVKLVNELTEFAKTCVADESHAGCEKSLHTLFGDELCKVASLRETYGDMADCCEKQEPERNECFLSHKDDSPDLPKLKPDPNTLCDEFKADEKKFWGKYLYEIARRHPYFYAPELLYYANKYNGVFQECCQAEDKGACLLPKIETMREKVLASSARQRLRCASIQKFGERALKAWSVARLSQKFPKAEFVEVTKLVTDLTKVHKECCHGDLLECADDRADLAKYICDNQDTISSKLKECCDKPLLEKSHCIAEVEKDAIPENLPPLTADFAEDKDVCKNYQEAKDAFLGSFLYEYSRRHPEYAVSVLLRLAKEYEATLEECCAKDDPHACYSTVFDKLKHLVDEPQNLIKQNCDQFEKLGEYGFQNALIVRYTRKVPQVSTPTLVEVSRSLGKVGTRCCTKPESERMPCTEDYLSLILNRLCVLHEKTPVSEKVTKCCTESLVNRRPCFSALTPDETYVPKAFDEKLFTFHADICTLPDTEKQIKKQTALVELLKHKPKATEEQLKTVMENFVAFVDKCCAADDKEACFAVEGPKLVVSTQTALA

Consider `CCOC(=O)NN=C1C[C@@H](O)[C@@H](O)[C@@H]2[C@@H]3C(=O)N(C(C)(C)C)C(=O)[C@@H]3CC[C@@H]12`, for which the composite z-score with Albumin (Bos taurus) was -0.422; in assay [2] it was -0.0328; in assay [3], -0.14; in [4], -1.23; in assay [5] it was -0.443; in [6] it was 0.171. Also, the composite z-score with Sam68 (KHDRBS1) was -0.605; in assay [7], -0.63; in assay [8] it was -0.651; in assay [9], -0.889; in assay [10] it was -0.461; in assay [11], 0.291. Further, the composite z-score was -0.417 in assay [12]; -0.686 in assay [13]; 0.638 in assay [14]; -0.519 in the assay with Lefty1; -1.19 in assay [16]. Besides, the composite Z-score in assay [1] is 0.136 (inactive). Besides, the z-score is 0.0179 in [15] and 0.413 (inactive) in assay [17].

Take `O=C1[C@H]2[C@H]3[C@H](O)[C@H](O)CC(=NOC[C@@H](O)COCc4ccco4)[C@H]3CC[C@H]2C(=O)N1Cc1ccc2c(c1)OCO2`: the composite z-score was -0.244 in the assay with Albumin (Bos taurus); -0.29 in assay [2]; -0.17 in [3]; -0.441 in assay [4]; -0.385 in assay [5]; 0.311 in assay [6]. The composite z-score with Sam68 (KHDRBS1) was 0.0595; in assay [7], 1.49; in [8], -1.26; in assay [9], 0.729; in assay [10], -0.413; in assay [11], -0.237. Further, the composite z-score in [12] was -0.447; in [13] it was 1.3; in assay [14], 1.57; in the assay with Lefty1 it was 1.25; in assay [16], -0.186. Moreover, the composite Z-score in assay [1] was -0.377 (inactive). Further, the z-score in assay [15] is -0.0273; in [17], 0.546 (inactive).

Take `COC(=O)[C@H](C)NC(=O)CCC1CC(OC(=O)NCCc2ccc(F)cc2)CC2(CCCC(COC(=O)NCC(c3ccccc3)c3ccccc3)O2)O1` (stereo not given in full): the composite z-score was 0.675 with Albumin (Bos taurus); -0.0932 in assay [2]; -0.1 in [3]; 0.343 in assay [4]; 1.44 in assay [5]; 0.031 in assay [6]. The composite z-score was determined as 1.22 with Sam68 (KHDRBS1); 0.17 in assay [7]; 0.714 in assay [8]; 0.862 in assay [9]; 1.18 in assay [10]; 0.548 in [11]. The composite z-score in assay [12] was 0.834; in [13], 0.342; in assay [14], 0.0725; in the assay on Lefty1 it was 0.483; in assay [16], 0.958. Besides, in [1], the composite Z-score is 0.269 (inactive). Besides, the z-score in assay [15] is 0.549; in [17] it was 0.467 (inactive).

Turning to `CC(C)=CCCC(C)=CCON=C1[C@H]2CCn3c(=O)n(Cc4cc5c(cc4Cl)OCO5)c(=O)n3[C@H]2[C@H](O)[C@@H]2O[C@H]12`, the composite z-score is -0.0415 in the assay with Albumin (Bos taurus); 0.204 in assay [2]; -0.131 in assay [3]; -0.158 in assay [4]; -0.605 in assay [5]; 0.0561 in [6]. Also, the composite z-score with Sam68 (KHDRBS1) is -0.218; in [7], 1.08; in assay [8], 0.598; in assay [9], 0.321; in [10], 0.349; in assay [11], 0.138. In addition, the composite z-score in assay [12] is 0.544; in assay [13], 0.908; in assay [14] it was 0.367; in the assay with Lefty1 it was 0.889; in assay [16] it was -0.0863. Further, in [1], the composite Z-score is -0.116 (inactive). For the same compound, the z-score in assay [15] was -0.939; in assay [17], 0.196 (inactive).

Regarding `CC(C)CON=C1C[C@@H](O)[C@@H](O)[C@@H]2[C@@H]3C(=O)N(Cc4ccccc4)C(=O)[C@@H]3CC[C@@H]12`, the composite z-score with Albumin (Bos taurus) was 0.0737; in assay [2], -0.0679; in [3], -0.153; in [4], -0.111; in assay [5] it was -0.137; in assay [6] it was -0.0468. Further, the composite z-score in the assay with Sam68 (KHDRBS1) is 0.631; in assay [7] it was 0.716; in assay [8], -0.0393; in [9], 0.705; in [10] it was 0.633; in assay [11], 0.528. Also, the composite z-score in assay [12] is -0.598; in assay [13], -0.163; in assay [14], 0.239; in the assay with Lefty1 it was 0.516; in [16], 0.0615. Moreover, the composite Z-score in assay [1] is 0.156 (inactive). Besides, the z-score in assay [15] was -0.762; in [17], 1.12 (inactive).

(Values after PubChem BioAssay.)
